Reference: the supplement of paper PMC6555819

Assays:
Test in all cases: PBM binding z-score (relative to random genomic background probes); higher = stronger binding; sequences stand for … in GC…GCGATTGACAGCGTAGAATGAAGG
[1] = tested on: FXR:RXRa (NR concentration 270 nM, RXRa partner concentration 90 nM)
Summary of the method: (§1)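 Binding z-scores take random background probes as their reference. They come from custom Agilent 4×180K protein-binding microarrays incubated 1 h with ligand-free nuclear receptor dimers, with antibodies against each partner (one per run) detecting binding. Scanned fluorescence was regression-normalized.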

[2] = tested on: LXRa:RXRa (NR concentration 270 nM, RXRa partner concentration 90 nM)
Summary of the method: as §1

[3] = tested on: LXRa homodimer (NR concentration 270 nM)
Summary of the method: as §1

[4] = tested on: LXRb:RXRa (NR concentration 270 nM, RXRa partner concentration 90 nM)
Summary of the method: as §1

[5] = tested on: LXRb homodimer (NR concentration 270 nM)
Summary of the method: as §1

[6] = tested on: PPARa:RXRa (NR concentration 270 nM, RXRa partner concentration 90 nM)
Summary of the method: as §1

[7] = tested on: PPARg:RXRa (NR concentration 180 nM, RXRa partner concentration 90 nM)
Summary of the method: as §1

[8] = tested on: PPARg:RXRa 270nM:90nM, anti-RXR (NR concentration 270 nM, RXRa partner concentration 90 nM)
Summary of the method: as §1

[9] = tested on: PPARg:RXRa 30nM:10nM, anti-RXR (NR concentration 30 nM, RXRa partner concentration 10 nM)
Summary of the method: as §1

[10] = tested on: PPARg:RXRa 90nM:30nM, anti-RXR (NR concentration 90 nM, RXRa partner concentration 30 nM)
Summary of the method: as §1

Row | Sequence | PBM binding z-score [1] | PBM binding z-score [2] | PBM binding z-score [3] | PBM binding z-score [4] | PBM binding z-score [5] | PBM binding z-score [6] | PBM binding z-score [7] | PBM binding z-score [8] | PBM binding z-score [9] | PBM binding z-score [10]
1 | CCTTACGGGTCACGAGGTTATAGTACGACGAGCG | 6.36 | 4.81 | 0.561 | 4.06 | 0.224 | 6.09 | 7.25 | 6.66 | 3.38 | 5.43
2 | CCCTACGGGTCAAGGTTATAGCACGGGTGGTACG | 5.27 | 3.4 | 0.278 | 2.78 | -0.151 | 4.7 | 3.55 | 4.19 | 1.1 | 2.75
3 | TCACGGAGGACACGAAGGTCAGAGCTTTCCAGAG | 1.21 | 1.07 | 0.259 | 0.963 | -1.12 | 1.99 | 0.712 | 1.52 | 2.16 | 1.87
4 | GGAACGAGGGCAAAGTTGAAAGCATCTGTCGACG | 2.18 | 1.34 | -0.458 | 1.26 | -0.325 | 4.91 | 8.72 | 8.04 | 7.29 | 8.83
5 | ACTTACGGGTCAACGAGCTTATAGCACGCGTATA | 6.23 | 3.9 | 0.0459 | 3.55 | 0.744 | 5.49 | 4.76 | 5.05 | 1.71 | 3.6
6 | TCTAGCAGGACAGAGGGTCACTCAAGAGGTACGG | 0.869 | 1.11 | -0.354 | 1.18 | -0.839 | 2.19 | 1.45 | 2.25 | 2.15 | 2.31
7 | CGTCCCAGGTCAGAGAGGTCAGTGAATGCCGAGT | 4.31 | 4.12 | 2.6 | 3.58 | 0.209 | 3.75 | 2.21 | 2.76 | 0.0256 | 1.76
8 | CGTCCAAGGTCGGCAGGTCAGTGAAAGCGACGTG | 1.48 | 0.7 | -0.723 | 0.338 | -1.39 | 1.95 | -0.15 | 0.764 | -0.459 | -0.168
9 | CGTCCAAGGTCAAGGTCAGTCAAAGAGACTCGAA | 7.71 | 5.91 | 1.64 | 4.85 | 1.09 | 5.93 | 6.39 | 5.98 | 2.6 | 4.69
10 | CGTCATAGTTCAAGGTAACGTAACAGAAAGCAGC | 1.89 | 2.17 | 0.514 | 1.5 | 0.174 | 2.48 | 1.29 | 1.78 | 0.603 | 1.3
11 | TGTCAAAGTTCAGAGGTAACGTAAGTATCCACAC | 4.53 | 4.37 | 1.55 | 2.56 | 0.204 | 4.07 | 6.27 | 6.33 | 3.46 | 6.02
12 | ATCGAAAGGTCGACGAGGTGCGTATACACCGTTT | 4.16 | 2.96 | -0.0247 | 2.54 | 0.0651 | 4.07 | 2.24 | 2.73 | 0.695 | 1.53
13 | GATACAGGGTCAGCTAGAGGCTAGAGTATGGAAA | 4.9 | 2.5 | -0.262 | 2.16 | -0.533 | 4.51 | 3.64 | 3.06 | 0.467 | 1.89
